Experiment [1] addresses Lysosomal acid glucosylceramidase (Homo sapiens) (UniProt P04062). Briefly: Glucocerebrosidase-p2 (AID 348; in the data active means potency below about 10 µM; further: potency means the concentration at half of the fitted maximal effect). The note with it: purified GBA, blue fluorogenic substrate, 40 min. Summed up:
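Normal human glucocerebrosidase (0.2 nM) with blue fluorogenic substrate (80 uM final) in citrate/phosphate pH 5.9 with 10mM sodium taurocholate, 0.01% tween-20; 40 min RT, NaOH/glycine stop; fluorescence Ex 365/Em 440; AC50 from a titration from 0.6 nM upwards.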

Experiment [2] in a line: AP1 Signaling Pathway (AID 357). Further: on the % scale 0 is the no-effect control and ±100 the full control effect. The note with it: ME-180 AP-1-bla reporter, EGF-induced, beta-lactamase ratio, 5 h; at 7.69 µM (top of the series) unless noted. In outline: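 Read-out was the 460nm/530nm emission ratio (excitation 405nm) after CCF4 loading for 2.5 hours at room temperature. Cells carried an AP-1-driven beta-lactamase reporter, were stimulated with EC50 EGF plus compound for 5 hours, and AC50 values came from titrations.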

The nature of experiment [3]: Stat Signaling Pathway (AID 446).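 Further: ME-180 cervical cancer cells given 40 pM IL-6 alongside compound; SIE-controlled beta-lactamase reporter measured as 460/530 nm FRET emission ratio; on the % scale 0 is the no-effect control and ±100 the full control effect.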 To be noted: ME-180 SIE beta-lactamase reporter, IL-6 stimulated, 5 h; at 7.69 µM (top of the series) unless noted. In outline:
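Compound effects on IL-6-induced STAT reporter activity were measured in ME-180 cells. After overnight culture, cells were co-treated with 40 pM IL-6 for 5 hrs before beta-lactamase substrate loading at room temperature.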

In experiment [4] the target is Glucocorticoid receptor (Homo sapiens) (UniProt P04150). Briefly: GR-EFC Redistribution (AID 451; calls by dose curve; further: potency means the concentration at half of the fitted maximal effect). The note with it: CHO-K1 GR-EFC translocation, beta-gal luminescence, 2 h. In outline:
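CHO-K1 cells expressing nuclear EA and GR-ED fragments of b-gal; compounds titrated up to 46 uM final, 2 h at 37 C. GR nuclear translocation read as complemented b-gal luminescence after 1 h RT detection.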

Experiment [5] addresses Mitogen-activated protein kinase 10 (Mus musculus) (UniProt Q61831). Briefly: JNK3 AlphaScreen Assay (AID 530).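 Further: kinase came from lysate of stimulated human HepG2 cells; signal reports phosphorylation of biotinylated GST-cJun 1-79 at Ser73 with 10 µM ATP; on the % scale 0 is the no-effect control and ±100 the full control effect.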 To be noted: JNK3 lysate, c-Jun phosphorylation; series mostly up to 57.1 µM. In outline:
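Activity was read by AlphaScreen after JNK3-containing HepG2 lysate (cytokine pre-activated) phosphorylated biotinylated GST-cJun with 10 uM ATP at room temperature. Phospho-Ser73 cJun antibody with Protein-A acceptor beads provided detection.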
A general note: Alpha assays give light when donor and acceptor beads are brought close together.

In experiment [6] the target is 3',5'-cyclic-AMP phosphodiesterase 4B (Homo sapiens) (UniProt Q07343). Put plainly: qHTS Assay for Inhibitors of PDE-IV (AID 607; active means well fitted activation curve with a large enough effect in the main read-out, with a control signal flat, not every such curve was filed as active; further: % of control where 0% means no effect). To be noted: HEK293 ACTOne CNG channel cells, membrane potential fluorescence; series mostly up to 22.9 µM. In outline: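 ACTOne HEK293 cells carry a modified cAMP-gated CNG channel and express endogenous PDE4; plated 1000 cells/well, compounds up to 22.9 uM final. Membrane-potential dye fluorescence (ex 535/em 590) was read; parental cells received 10 uM forskolin + 100 uM RO 20-1724.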

Experiment [7] in a line: qHTS Assay for Lipid Storage Modulators (AID 1519; calls by dose curve). To be noted: Drosophila S3 cells, BODIPY lipid droplet/cell ratio, laser cytometry, cells loaded with oleic acid; for activity change, negative = inhibition: at 57.5 µM (top of the series). Summed up:
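Cells seeded at 5,000 per well were treated with compounds over a concentration series and loaded with oleic acid (400 uM, as added). Lipid droplet fluorescence (488 nm excitation, 500-530 nm channel) was read by laser-scanning cytometry and normalized to 20 uM Triacsin C.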
Background: qHTS replaces the single test concentration by a dilution series.

The nature of experiment [8]: Primary qHTS for small molecule stabilizers of the endoplasmic reticulum resident proteome: Secreted ER Calcium Modulated Protein (SERCaMP) assay (AID 1508630; active means well fitted inhibition curve with a large enough effect; further: on the % scale 0 is the no-effect control and ±100 the full control effect). The note with it: SH-SY5Y GLuc-SERCaMP (Gaussia luciferase released on ER calcium loss) secretion, thapsigargin, luminescence; series mostly up to 38.4 µM. In outline:
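The SH-SY5Y reporter protocol was run at 3 concentrations up to 38.3 uM (primary) or 11 concentrations (follow-up): 16 h compound, 100 nM thapsigargin for 4 h, then extracellular luciferase luminescence.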

The nature of experiment [9]: qHTS Assay for Identification of Small Molecule Agonists for Hypoxia Response Element Signaling Pathway (AID 914; active means well fitted activation curve with a large enough effect in the signal ratio, with a control signal flat, not every such curve was filed as active; the % refers to the signal ratio; further: % of control where 0% means no effect). To be noted: ME-180 (cervical carcinoma) HRE-bla reporter, beta-lactamase ratio, CoCl2, 17 h; activation: stronger effect = higher value. In outline: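 Cells were plated overnight, pin-dosed with compound in a titration series, co-stimulated with EC50 CoCl2 and incubated 17 hours at 37 degrees Celsius. CCF4 substrate was then loaded, and AC50 values came from the 460nm/530nm ratio.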

[10] abbreviates: measured here: cell count channel max response.
[11] abbreviates: measured here: lipid channel max response.

The structures appear in SMILES notation. Results filed as inconclusive are left out. Activity calls are given as the source filed them. Unless noted, the call rests on the fitted dose curve; in most records, active means well fitted curve in either direction with a large enough effect (not every such curve was filed as active); inconclusive means small, poorly fitted or top-dose-only effect, or another doubt; inactive means flat fitted curve, though single readings scatter. Some results are limits rather than exact numbers.

Lysosomal acid glucosylceramidase (Homo sapiens), sequence (P04062 whole entry, looked up): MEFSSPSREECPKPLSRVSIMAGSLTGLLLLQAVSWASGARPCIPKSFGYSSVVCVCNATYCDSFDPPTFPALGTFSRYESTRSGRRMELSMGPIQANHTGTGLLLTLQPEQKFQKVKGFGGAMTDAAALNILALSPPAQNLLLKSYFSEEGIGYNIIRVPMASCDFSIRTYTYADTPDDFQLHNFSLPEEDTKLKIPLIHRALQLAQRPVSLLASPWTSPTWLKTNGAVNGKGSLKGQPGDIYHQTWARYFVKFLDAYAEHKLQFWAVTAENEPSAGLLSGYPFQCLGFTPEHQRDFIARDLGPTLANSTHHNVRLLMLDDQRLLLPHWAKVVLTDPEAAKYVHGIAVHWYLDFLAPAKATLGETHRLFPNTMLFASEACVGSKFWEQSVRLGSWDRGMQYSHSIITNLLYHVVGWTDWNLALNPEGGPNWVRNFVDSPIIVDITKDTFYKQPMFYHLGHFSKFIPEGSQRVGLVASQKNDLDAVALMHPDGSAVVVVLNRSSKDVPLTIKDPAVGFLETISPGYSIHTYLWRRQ
Glucocorticoid receptor (Homo sapiens), sequence (P04150 whole entry, looked up, the tested form may be a part): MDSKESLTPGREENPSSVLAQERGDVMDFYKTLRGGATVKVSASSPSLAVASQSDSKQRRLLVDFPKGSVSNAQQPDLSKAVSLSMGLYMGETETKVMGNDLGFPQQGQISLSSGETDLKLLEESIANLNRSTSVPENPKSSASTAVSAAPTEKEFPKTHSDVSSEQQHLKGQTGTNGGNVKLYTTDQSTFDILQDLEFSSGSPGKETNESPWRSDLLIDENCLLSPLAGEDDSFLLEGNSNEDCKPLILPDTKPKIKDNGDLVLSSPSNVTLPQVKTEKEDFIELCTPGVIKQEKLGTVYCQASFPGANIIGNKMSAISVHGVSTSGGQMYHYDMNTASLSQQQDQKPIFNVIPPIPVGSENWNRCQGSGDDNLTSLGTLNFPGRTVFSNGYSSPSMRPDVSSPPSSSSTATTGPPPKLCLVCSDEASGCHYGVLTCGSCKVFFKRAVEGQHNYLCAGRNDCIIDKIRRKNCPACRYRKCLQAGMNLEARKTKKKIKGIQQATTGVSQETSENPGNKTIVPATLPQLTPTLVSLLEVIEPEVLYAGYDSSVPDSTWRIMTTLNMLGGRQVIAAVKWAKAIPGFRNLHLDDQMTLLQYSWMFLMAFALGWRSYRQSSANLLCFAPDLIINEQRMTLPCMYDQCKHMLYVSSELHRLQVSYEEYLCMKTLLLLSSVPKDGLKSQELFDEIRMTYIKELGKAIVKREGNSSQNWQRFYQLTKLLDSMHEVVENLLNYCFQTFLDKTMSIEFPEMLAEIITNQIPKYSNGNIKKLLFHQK
3',5'-cyclic-AMP phosphodiesterase 4B (Homo sapiens), sequence (Q07343 whole entry, looked up): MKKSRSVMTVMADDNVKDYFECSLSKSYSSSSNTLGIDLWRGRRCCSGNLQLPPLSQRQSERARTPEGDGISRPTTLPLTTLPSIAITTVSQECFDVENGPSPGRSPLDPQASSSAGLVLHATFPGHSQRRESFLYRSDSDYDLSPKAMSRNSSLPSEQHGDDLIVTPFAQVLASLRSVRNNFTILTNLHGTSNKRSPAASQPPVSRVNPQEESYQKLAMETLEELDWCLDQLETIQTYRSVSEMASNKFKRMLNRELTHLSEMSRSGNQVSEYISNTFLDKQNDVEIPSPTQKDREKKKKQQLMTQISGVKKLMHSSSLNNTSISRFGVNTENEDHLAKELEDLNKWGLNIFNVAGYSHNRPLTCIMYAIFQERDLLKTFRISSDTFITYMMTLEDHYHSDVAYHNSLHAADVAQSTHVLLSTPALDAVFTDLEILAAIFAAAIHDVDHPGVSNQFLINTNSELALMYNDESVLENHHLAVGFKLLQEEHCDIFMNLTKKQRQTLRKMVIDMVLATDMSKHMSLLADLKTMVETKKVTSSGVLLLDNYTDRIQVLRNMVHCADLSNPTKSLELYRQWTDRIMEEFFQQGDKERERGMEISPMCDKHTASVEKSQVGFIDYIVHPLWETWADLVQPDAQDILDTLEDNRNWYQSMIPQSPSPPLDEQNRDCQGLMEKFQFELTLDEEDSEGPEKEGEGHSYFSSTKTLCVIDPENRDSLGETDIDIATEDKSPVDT

With `COC(=O)N1CCC2(CCN(Cc3ccc(C#N)cc3)CC2)CC1`, the Potency in [1] is > 11.4 µM (inactive); in experiment [4] it was > 46 µM (inactive). In addition, the activity change, negative = inhibition in [2] is -12.5% (inactive); in experiment [7], 6.51% (inactive). Moreover, the activity, negative = inhibition in experiment [3] is 21.3% (inactive). Besides, the Potency result in [5] and in experiment [6] was “inactive” in each case. Also, the results for the max response in experiment [7] (setting [10]) and in experiment [7] (setting [11]) were 5.74% and 14.3%, respectively. Also, in experiment [8], the result was inactive.

Turning to `O=C(c1cccc(F)c1)N1CCC2(CCCN(c3ccncc3)C2)CC1`, the results for the Potency in experiment [1] and in [4] were > 11.4 µM (inactive) and > 46 µM (inactive), respectively. For the same molecule, the activity change, negative = inhibition in [2] was 8.58% (inactive); in [7], 3.69% (inactive). For the same molecule, the activity, negative = inhibition in experiment [3] is -8.19% (inactive). The Potency result in experiment [5] and in [6] was “inactive” in each case. The max response amounted to 9.25% in [7] (setting [10]) and 16.5% in [7] (setting [11]). Besides, the result in experiment [8] was inactive.

With `COc1ccc(C(=O)N2CCC3(CC2)CN(CC(C)C)C3)cc1`, the Potency in [1] is > 11.4 µM (inactive); in experiment [4] it was > 46 µM (inactive). The activity change, negative = inhibition in experiment [2] was 1.62% (inactive); in [7] it was 3.28% (inactive). Moreover, the activity, negative = inhibition in [3] was 6.78% (inactive). For the same molecule, the Potency entry in [5] and in [6] was “inactive” each time. Also, the max response in experiment [7] (setting [10]) turned out to be 16.1%; in [7] (setting [11]), 21.1%. Further, the result in experiment [8] was inactive.

As for `O=C(c1cnccn1)N1CCC2(CCCN(Cc3ccccc3)C2)CC1`, the Potency in experiment [1] is > 11.4 µM (inactive); in experiment [4] it was > 46 µM (inactive). The activity change, negative = inhibition in [2] is -6.44% (inactive); in experiment [7] it was 1.18% (inactive). Also, the activity, negative = inhibition in [3] was -11.8% (inactive). Further, the Potency entry in experiment [5] and in experiment [6] was “inactive” each time. Also, the activation in experiment [9] is 16.9% (inactive). For the same molecule, the figures for the max response in experiment [7] (setting [10]) and in experiment [7] (setting [11]) were 14.6% and 17.1%, respectively. Also, the result in [8] was inactive.

For the molecule `COc1ccccc1CN1CCCC2(CCN(C(=O)c3cccc(F)c3)CC2)C1`, the Potency in [1] was > 11.4 µM (inactive); in experiment [4] it was > 46 µM (inactive). For the same molecule, the values for the activity change, negative = inhibition in experiment [2] and in experiment [7] were -7.36% (inactive) and 0.576% (inactive), respectively. Also, the activity, negative = inhibition in [3] is 1.24% (inactive). Besides, the Potency entry in experiment [5] and in experiment [6] was “inactive” in each case. Further, the max response stood at 3.85% in experiment [7] (setting [10]) and 7.25% in experiment [7] (setting [11]). Also, the outcome in experiment [8] was inactive.

In the case of `N#Cc1ccc(CN2CCC3(CC2)CCN(C(=O)c2cccc(F)c2)CC3)cc1`, the Potency is > 11.4 µM (inactive) in [1] and > 46 µM (inactive) in experiment [4]. Besides, the activity change, negative = inhibition in experiment [2] was 3.84% (inactive); in experiment [7], 1.66% (inactive). The activity, negative = inhibition in experiment [3] is 8.5% (inactive). The Potency result in experiment [5] and in [6] was “inactive” each time. The max response came to 7.59% in [7] (setting [10]) and 9.63% in experiment [7] (setting [11]). Besides, the result in experiment [8] was inactive.

As to `COc1ccccc1CN1CCCC2(CCN(S(=O)(=O)c3ccccc3)CC2)C1`, the Potency in [1] was > 11.4 µM (inactive); in experiment [4], > 46 µM (inactive). Besides, the values for the activity change, negative = inhibition in experiment [2] and in experiment [7] were 0.799% (inactive) and 0.969% (inactive), respectively. For the same molecule, the activity, negative = inhibition in experiment [3] was 1.94% (inactive). Also, the Potency result in experiment [5] and in experiment [6] was “inactive” each time. The activation in experiment [9] was -6.58% (inactive). For the same molecule, the values for the max response in experiment [7] (setting [10]) and in experiment [7] (setting [11]) were -4.49% and 1.25%, respectively. For the same molecule, the result in experiment [8] was inactive.

Regarding `Cc1noc(C)c1C(=O)N1CCC2(CC1)CCN(c1ccccn1)CC2`, the Potency in [1] was > 11.4 µM (inactive); in [4], > 46 µM (inactive). In addition, the activity change, negative = inhibition is 0.789% (inactive) in [2] and 5.25% (inactive) in experiment [7]. For the same molecule, in experiment [3], the activity, negative = inhibition was -0.0391% (inactive). The Potency entry in experiment [5] and in experiment [6] was “inactive” each time. The max response was 8.43% in [7] (setting [10]) and 16.7% in [7] (setting [11]). For the same molecule, the outcome in [8] was inactive.
